The campaign covered roughly 16,000 compounds. About 5,100 (32%) were called active. Not shown: some 25% with an inconclusive outcome. Calls follow the shape of the dose curve; as a rule, active = well fitted curve in the direction sought with a large enough effect; inconclusive = small, poorly fitted or top-dose-only effect, or effect the other way; inactive = no such curve, though single readings can be large or run the other way. Some of the results follow. Peptide text beside a SMILES is read from it.
Molecular target: Cytochrome P450 3A4 (Homo sapiens) (UniProt P08684)
Experiment: Cytochrome panel assay with activity outcomes
Settings: recombinant CYP, pro-luciferin dealkylation, luminescence, p450-cyp3a4; series mostly up to 57.1 µM
% is scaled to controls: 0 for no effect and ±100 for the full control effect.

Sequence of Cytochrome P450 3A4 (Homo sapiens) (P08684 whole entry, looked up): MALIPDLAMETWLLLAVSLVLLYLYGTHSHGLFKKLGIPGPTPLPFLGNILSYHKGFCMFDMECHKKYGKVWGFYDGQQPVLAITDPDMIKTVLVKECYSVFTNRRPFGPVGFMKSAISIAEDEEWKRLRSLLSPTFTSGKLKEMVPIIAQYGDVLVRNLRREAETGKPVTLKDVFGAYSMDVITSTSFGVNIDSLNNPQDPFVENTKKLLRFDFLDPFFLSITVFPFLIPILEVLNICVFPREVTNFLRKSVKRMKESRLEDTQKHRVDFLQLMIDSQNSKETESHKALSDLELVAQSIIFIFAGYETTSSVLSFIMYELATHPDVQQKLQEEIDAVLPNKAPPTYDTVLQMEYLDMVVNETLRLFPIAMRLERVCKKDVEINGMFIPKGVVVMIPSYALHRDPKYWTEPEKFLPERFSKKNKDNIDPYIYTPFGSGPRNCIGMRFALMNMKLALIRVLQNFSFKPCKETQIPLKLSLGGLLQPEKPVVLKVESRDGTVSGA

AC50, inactive:
Cc1c(NC(=O)CN2CCN(c3ccccc3)CC2)c(=O)n(-c2ccccc2)n1C
Clc1ccc(-c2csc(N3CCC(c4ccccc4)C3)n2)cc1 (configuration not stated)
Cc1ccc(C2C(C=Nc3c(C)n(C)n(-c4ccccc4)c3=O)=C(c3ccccc3)Oc3ccccc32)cc1 (configuration not stated)
O=C(c1ccccc1)c1ccc2nc(-c3ccc(NC(=O)c4ccccc4F)cc3)[nH]c2c1
OC[C@H]1NC[C@@H](O)[C@@H](O)[C@H]1O
CCOC(=O)NNc1nncc2ccccc12
CC(=O)N[C@@H](CC(=O)O)C(=O)N[C@@H](CCC(=O)O)C(=O)O (Ac-Asp-Glu-OH)
Cn1cccc1C(=O)N1CCC2(CCN(C(=O)Nc3cccc(F)c3)CC2)CC1
C/C(=N/NC(=O)Cc1cccn1C)c1ccccc1
CN1CCN(c2cc(-c3ccccc3C(F)(F)F)ncn2)CC1
OC(COCC1COc2ccccc2O1)CN1CCN(c2ccccc2F)CC1 (configuration not stated)
O=C(N/N=C/c1cccc(Oc2ccccc2)c1)c1cccc(Br)c1
CCOC(=S)NC(=O)c1sc2ccccc2c1Cl
O=C(O)CC[C@@H](NC(=O)c1ccccc1C(=O)O)C(=O)O
O=C(CN1CCN(C2CCCCC2)CC1)NCCC1=CCCCC1
Cn1c(=O)c(-c2ccc(Cl)cc2)nc2cnc(Nc3ccccc3)nc21

AC50, active:
CCC(C)(C(=O)NC1CCCC1)N(Cc1ccco1)C(=O)c1ccccn1 (configuration not stated) 8.91 µM
Cc1ccc(S(=O)(=O)N[C@H]2COC(=O)C/C=C\[C@H](C)[C@@H](NS(=O)(=O)c3ccc(C)cc3)COC(=O)C/C=C\[C@@H]2C)cc1 3.98 µM
c1cc(NC2CC2)nc(-c2ccoc2)n1 5.01 µM
C[C@H](CO)NC(=O)[C@H](C)[C@H]1C[C@]1(C)[C@H](NC(=O)OCc1ccccc1)c1ccccc1 3.98 µM
S=C(NCCSCc1c(Cl)cccc1Cl)Nc1ccccc1 7.08 µM
CN(C)c1ncc2nc(CCc3ccccc3)c(=O)n(Cc3cccs3)c2n1 10 µM
CN[C@@H](c1ccncc1)[C@@H](NC)c1ccncc1 5.01 µM
O=C(CN1C(=O)NC2(CCCCCC2)C1=O)N1CCN(S(=O)(=O)c2ccc(Cl)cc2)CC1 6.31 µM
CCn1c(Cc2ccccc2)nnc1SCC(=O)NC(C)(C)C 11.2 µM
C/C(CCN1CCCCc2nc(C)c(C)cc21)=N\O[C@@H](C)c1cc(-c2c(C)cc(C)cc2C)no1 3.98 µM
C[C@@H](C(=O)NCc1nc2ccccc2[nH]1)[C@@H]1C[C@@]1(C)[C@@H](NC(=O)OCc1ccccc1)c1ccccc1 1 µM
CN(C)c1ccc(-c2nc(-n3ccnc3)c3ccccc3n2)cc1 0.631 µM
Cc1csc(NC(=O)Cc2c[nH]c3ccccc23)n1 35.5 µM
COc1ccccc1Cn1nnc2c(=O)[nH]c(C3CCN(C(=O)c4ccc(C)cc4)CC3)nc21 1.58 µM
COc1ccccc1CNc1nc(-c2ccccc2CN(C)C)nc2ccccc12 12.6 µM
Clc1ccccc1-c1nc(NCCN2CCOCC2)c2ccccc2n1 15.8 µM
CC(C)Cn1c(SCC(=O)c2c(N)n(C)c(=O)n(C)c2=O)nc2ccccc21 2.51 µM
COc1ccc(-n2ccnc2SCC(=O)Nc2ccccc2)cc1 11.2 µM
Cc1ccc(-n2nc3c(c2NC(=O)c2cccs2)CSC3)cc1 12.6 µM
CCOC(=O)C1=C(C)NC(C)=C(C(=O)OCC)C1c1sccc1C 11.2 µM
CN(CCCNC(=O)C1CCC(=O)N1Cc1ccccc1Cl)c1ccccc1 (configuration not stated) 7.08 µM
C=CCOC(=O)C1=C(C)NC(SCC(=O)OCC)=C(C#N)C1c1ccc(C)cc1 (configuration not stated) 2.24 µM
CC(C)Cn1c(C(C)C)nc([N+](=O)[O-])c1S(=O)(=O)c1ccc(F)cc1 4.47 µM
Cn1c(=O)c2nc(-c3ccccc3)oc2c2ccccc21 12.6 µM

activity, negative = inhibition, inactive:
COc1ccc(C(C(=O)NC2CCCC2)N(C(=O)c2snc(-c3ccc(F)cc3)c2N)c2ccccc2)cc1 (configuration not stated) -12% [at 2.29 µM]
O=S(=O)(O)c1cc(N=[N+]([O-])c2cc(S(=O)(=O)O)c3ccccc3c2)cc2ccccc12 -21.4% [at 11.4 µM]
Cc1ccc(C(OC(=O)c2ccco2)C(=O)NC2CCCCC2)cc1 (configuration not stated) -11.1% [at 2.29 µM]
CCc1ccc(OCC(=O)NNC(=O)CSc2ncnc3sc(C)c(C)c23)cc1 1.75% [at 0.457 µM]
Cc1cc(C)c(S(C)(=O)=O)c(Oc2ccc(F)cc2)n1 26.1% [at 2.29 µM]
O=S(=O)(O)[C@@H](c1ccccc1)[C@@H](O)c1ccccc1 -6.22% [at 11.4 µM]
O=C(NNC(=O)c1cccnc1)Nc1cccc2ccccc12 14.6% [at 0.457 µM]
